This is a sample that favours compounds with a hit; in the whole collection about 2.2% have one here.
ANO1 block: inhibitors of mouse TMEM16A calcium-activated chloride channel. Q8BHY3. HEK293 TMEM16A/YFP iodide influx fluorescence, ionomycin. normalized B-score (activity score, 25-100; higher = stronger inhibition) at 10 µM. hit rate 1.2% among 310,000. AID 588511;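 active = ratio plate-corrected score three or more library SD toward inhibition, starting fluorescence score within five deviations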;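 also: score derived from kinetic fluorescence span divided by baseline fluorescence per well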
TLR4 MyD88 comp: TLR4-MyD88 interaction inhibition in cells; HeLa CL3-4 TLR4/MyD88 BLA complementation, FRET ratio; hit rate 0.18% among 200,000; O00206+Q99836; inhibition, % at 8.4 µM; in the data active = inhibition above about 25%;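 also: 0% = vehicle and 100% = reference inhibitor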
TMEM16A act: activators or potentiators of mouse TMEM16A chloride channel | Q8BHY3 | HEK293 TMEM16A/YFP-H148Q/I152L, iodide quench fluorescence; active compounds read low | B-score at 10 µM | hit rate 0.3% among 340,000;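 active = fluorescence-ratio B-score plate-corrected deviation score at least 3 library SD below zero, with starting fluorescence score within 5 deviations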;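 also: channel opened by trigger with iodide after compound preincubation; score built on the fluorescence ratio of max minus min over baseline; more negative score means more quench and so TMEM16A activation or potentiation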
GRK2 aptamer HTS: blocks RNA aptamer binding to human GRK2; bead flow cytometry, FAM-aptamer displacement from GRK2; inhibition of aptamer binding, % at 10 µM; hit rate 0.59% among 330,000; AID 488847;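 active = inhibition of aptamer binding above 40%, roughly 3 SD of noise, on plates passing a quality check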;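 also: median bead fluorescence of bound FAM aptamer so fluorescent compounds give negative values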
TLR9-MyD88 block: TLR9-MyD88 interaction inhibition | Q9NR96+Q99836 | CHO BLA complementation TLR9-MyD88, CCF4 FRET ratio | inhibition, % at 4.98 µM | hit rate 0.21% among 340,000;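 active = inhibition above the mean over all tested compounds plus 3 SD, cut at about 21% in these data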;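 also: 0% = DMSO only wells and 100% = clavulanate BLA inhibitor control wells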
NOD2 RIPK2 PPI: NOD2-RIPK2 protein interaction inhibition. O43353. hit rate 0.38% among 360,000. CHO BLA complementation NOD2-RIPK2, CCF4 ratio. inhibition, % at 4.98 µM; in the data active = inhibition above about 21%;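 also: 0% = vehicle only and 100% = reference blocker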
GRK2 CP1: confirmation of human GRK2 inhibitors displacing RNA aptamer | shares compounds with GRK2 aptamer HTS | hit rate 4% among 2,000 | aptamer displacement, % at 10 µM | bead-bound GRK2, FAM-aptamer displacement, flow cytometry | AID 504451;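 active = aptamer displacement above 40%, near three times the noise of non-fluorescent compounds, on plates passing quality checks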;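 also: negative values mostly reflect intrinsic compound fluorescence rather than true enhancement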
FAM quench CP1: counter-screen for GRK2 aptamer inhibitors: fluorescent aptamer quenchers | 2,000 tested, under 10 active | fluorescence response (% of DMSO), % at 10 µM | shares compounds with GRK2 aptamer HTS | Carboxyfluorescein RNA aptamer on beads, flow cytometry quenching; active compounds read low | AID 504580;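 active = compounds that quench the bead-bound fluorescent RNA probe, cutting fluorescence to under half of the solvent control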;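 also: counterscreen run without GRK2 so only probe quenching by compound is measured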
GRK2 confirm 2: confirmation of human GRK2 inhibitors binding RNA aptamer site; shares compounds with GRK2 aptamer HTS; bead-bound GRK2, FAM-aptamer displacement, flow cytometry; inhibition of aptamer binding, % at 10 µM; 360 tested, under 10 active; AID 504782;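 active = inhibition of aptamer binding above 40%, about triple the noise seen with nonglowing compounds, on plates passing quality control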;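 also: negative values mostly come from compounds that fluoresce themselves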
FAM quench CP2: aptamer fluorescence quenching in GRK2 counter-screen; shares compounds with GRK2 aptamer HTS; carboxyfluorescein RNA aptamer beads, flow cytometry quenching; active compounds read low; fluorescence response vs DMSO, % at 10 µM; 360 tested, under 10 active; AID 588494;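 active = response vs DMSO under 50%, meaning signal dropped by over half, treated as fluorescence quencher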;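 also: labelled aptamer on streptavidin beads without GRK2 as a quench counter-screen; 100% = bead fluorescence of DMSO wells and lower means quenching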
An asterisk follows results filed as active; i = inactive; . = no result shown.

SMILES | ANO1 block | TLR4 MyD88 comp | TMEM16A act | GRK2 aptamer HTS | TLR9-MyD88 block | NOD2 RIPK2 PPI | GRK2 CP1 | FAM quench CP1 | others
CCOC(=O)c1sc(NC(=O)c2cccnc2)c(C#N)c1C | i | -12.2 | i | 2.0 | -7.6 | 18.6 | . | .
CC1=C(C(=O)OCc2ccccc2)C(c2cccc(F)c2)NC(=O)N1 (centres undefined) | i | . | i | 51.0* | 5.1 | -6.7 | 5.4 | 82.4
CCc1c(C(=O)NN2C(=O)C3CCCCC3C2=O)csc1C (centres undefined) | i | -1.4 | i | 0.0 | -3.5 | -6.5 | . | .
Cc1nc2ccccc2cc1OCc1ccc(Cl)cc1 | i | 12.8 | i | 1.0 | -4.3 | 7.2 | . | .
Cc1cc(C)n(/N=C/c2c[nH]c3ccccc23)c(=O)c1C#N | i | -5.5 | i | 65.0* | -1.3 | 4.4 | 0.5 | 107.6
CCc1c(C(=O)NC2CCCC2)csc1C | i | -5.2 | i | 97.0* | -2.1 | 3.3 | -4.2 | 95.4
O=C1CC2C(CC(OC(=O)c3ccc(-c4ccccc4)cc3)C2CO)O1 (centres undefined) | i | -23.4 | i | 3.0 | -8.5 | -0.2 | . | .
O=C(Nc1cccc(Cl)c1)c1cc(N=Nc2ccc([N+](=O)[O-])cc2Cl)ccc1O | 100* | . | -5.68* | 46.0* | 11.5 | -1.6 | 3.9 | 97.1
O=C(NCc1cccc(C(F)(F)F)c1)C1C(=O)Nc2ccccc2C(=O)N1C1CCCC1 (centres undefined) | . | . | . | . | . | 15.6 | . | .
Cn1cc([N+](=O)[O-])c(C(=O)N/N=C/c2ccc3c(c2)OCO3)n1 | i | -10.2 | i | 3.0 | -1.1 | 1.4 | . | .
Cc1ccc(C)c(N(CC(=O)NC2CCCCC2)C(=O)CCC(=O)Nc2ccccn2)c1 | . | -20.6 | . | . | . | . | . | .
Cn1c(=O)c2c(SCC(=O)Nc3nccs3)nc(C3CC3)nc2n(C)c1=O | i | . | i | 2.0 | -5.0 | 6.9 | . | .
CC(C)(CNC(=O)c1cc(-c2ccc(Cl)s2)nc2ccccc12)N1CCOCC1 | i | . | i | 52.0* | 7.0 | -0.4 | -4.2 | 100.5
c1cn2c(NC3CCCCC3)c(-c3ccc(SC4CCCCC4)cc3)nc2cn1 | i | . | i | 0.0 | 0.9 | 2.7 | . | .
CCc1ccc(NC(=S)NC(=O)CC(C)C)cc1 | i | -20.8 | i | 69.0* | 8.2 | 6.8 | 0.4 | 101.8
O=C(Nc1nnc([C@@H]2C[C@H](O)[C@@H](CO)O2)s1)Nc1ccccc1C(F)(F)F | . | . | . | . | . | -0.8 | . | .
O=C(Nc1nnc(-c2ccc(F)cc2)o1)C1CCCN1S(=O)(=O)c1cccs1 (centres undefined) | i | . | i | 0.0 | 2.6 | 2.7 | . | .
O=C(NCCOc1nc(N2CCOCC2)nc(N2CCOCC2)n1)Nc1ccccc1 | i | -6.2 | i | 46.0* | -6.0 | 0.4 | 0.4 | 97.5
CC1CC(C)CN(S(=O)(=O)c2ccc(C(=O)N3CCN(c4ccccc4)CC3)cc2)C1 (centres undefined) | i | -18.5 | i | 2.0 | -7.4 | -11.6 | 3.9 | 95.2
CC(=O)Nc1cc(Cl)ccc1OS(=O)(=O)c1ccc(C)cc1 | i | -8.9 | i | 0.0 | 2.9 | 7.4 | . | .
O=C(CNc1ccccc1F)Nc1cc(S(=O)(=O)N2CCCCC2)ccc1Cl | . | . | i | 52.0* | 9.4 | 3.7 | 3.1 | 93.1
O=C(O)C1C2C=CC(C2)C1C(=O)Nc1ccc2c(c1)OCCO2 (centres undefined) | i | -7.3 | i | 3.0 | -1.5 | -3.2 | . | . | GRK2 confirm 2=7.5;FAM quench CP2=107.0
COc1cc(CCC(=O)NCc2ccc(F)cc2)cc(OC)c1OC | i | . | i | 35.0 | 0.7 | -4.3 | -6.0 | 95.5
Cc1occc1-c1nnc(SCC(=O)N2CCCC(C)C2)o1 (centres undefined) | . | . | i | 1.0 | -12.0 | -5.3 | . | .
